According to PubChem BioAssay AID1508600 (Functional Genomics Laboratory (NCATS/FGL), 2020):
Screen size: about 53,000 sequences; about 3,700 (7%) were called active. This is one part of a sample in which actives are shown more often than they occur. Values without a mark were called inactive.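 Rule for the calls: active = gene knockdowns whose robust z-score for IL-1 alpha signal is at least 2 or at most -2, so actives lie on both sides; inactive = the rest.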

Test: Components of the Cytosolic LPS Sensing Pathway: Gene Identification via Genome-wide siRNA Screen;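 note: robust z of the log signal after scaling to non-targeting control siRNA wells of the plate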
Conditions: RAW264.7 macrophages, IL-1a HTRF, actives lie on both sides, screened at 100 nM (by protocol), cells primed 5 h with Pam3CSK4 first
Procedure, shortened: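 RAW264.7 mouse macrophages reverse-transfected with single siRNAs (100 nM final) for 48h, primed with Pam3CSK4 for 5 hours, then transfected with LipidA for 24 hour. Supernatant IL-1a read by HTRF; values normalized to negative-control median, log-transformed robust z-scores.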

| Sequence | z-score |
| --- | --- |
| GGCUGUGUAUUACUGCGCUTT against Vpreb2 | -0.236 |
| GCCAUUGACUGUACAGGUUTT against Taar4 | 0.74 |
| GGCAGCUGUAGAGGUGUUCTT against Haus7 | 2.36 (active) |
| CCCAGGUGAUUCUGAUAUUTT against Rpl30 | 0.534 |
| GGAGCUUCGGGAGAUGAUUTT against Fdxr | 0.357 |
| GCACAAUGGAAGGUGUCCUTT against Tas2r114 | 0.597 |
| GGACAAAGAUGAAUAUGUGTT against Spag6l | -0.34 |
| GCAAACCUUCGGUCUUGCCTT against Cd5l | -0.364 |
| GGAACUUGACAAAGUCUACTT against Panx1 | 1.2 |
| GCUAGGAUGUCUGAAAGAGTT against Ccdc178 | 0.266 |
| GGAGUGACAAAAGAAAUAATT against Nudt12 | 0.489 |
| GGACGAAGACACCAAAGUGTT against Camk2a | -1.31 |
| GGCGUAAAAUUCAAACUCATT against Cr2 | 1.02 |
| GGAGUGCUGAUAAAAGAAGTT against Atp5mpl | -0.952 |
| GCAUACCAUCUUAUUUUGGTT against Sptlc1 | 0.159 |
| GGUGGCAGACAUUUCAACATT against Ifi27 | 1.54 |
| GACUAUGUGGUCUACUCGUTT against Drd4 | 2.86 (active) |
| GGGUGUGCAUUUGUACUACTT against Smad9 | 1.21 |
| GGACAGCAAGACAGAAAACTT against Csf2rb2 | -0.26 |
| GGCUAAGCUGAAGAAGCACTT against Fam219b | -0.326 |
| GCUAUGUGAAUUUGUAUGATT against Parp11 | 0.398 |
| GGACAAGAGAACAACUAGUTT against Mrtfb | 0.0162 |

| Sequence | z-score |
| --- | --- |
| GGGUCACUUGGAUUGUGGATT against Tmx2 | -0.0195 |
| GGUCCUUUCCCAUAACCUGTT against Swap70 | -0.922 |
| GGCCAAAUGAAGUCAAAAGTT against Srsf12 | -0.212 |
| GGCAAGAUCUUCAAGUGAATT against Eef1g | -0.809 |
| GGACAAGCUGAAGACGCACTT against Zfp64 | 3.03 (active) |
| GCAUGAAUCGUGCGAAGAUTT against Zfp871 | 0.903 |
| GGUCCUGACUGGAUACCUGTT against Ece1 | 4.19 (active) |
| GGAAGCAGUUCAUGUUAAGTT against Dtx4 | 1.12 |
| GCUACUCGCGUUUAAUUUUTT against Slc9a9 | -0.238 |
| UGAAUAAGGUGUGGUGCUCTT against Vmn1r148 | 0.607 |
| GGACAUUGCUAACUGCCUUTT against Snx16 | 2.37 (active) |
| GCACUUUGUAUGUCUAUCUTT against Tnfaip1 | 2.28 (active) |
| GCAUCAUGAGUCCCAUUCUTT against Olfr385 | -0.276 |
| GGACAAUCCGAACAUCAAATT against Sval1 | -0.403 |
| CCUCAACUCCCUGUCACACTT against Rnaseh2a | 0.944 |
| GGAAAACAAGUGGAAAGGGTT against C130071C03Rik | 1.54 |
| GCACCUCUACACUUUAGAUTT against Rack1 | -0.0792 |
| GGAGGUGCGCUUCUUUAACTT against Chst5 | 0.24 |
| GGAGUGUAGUAAAUGUACCTT against Ppp1r13b | 3.97 (active) |
| GGACUUUGAUCAGCUGUCUTT against Tmem17 | -2.12 (active) |
| GCAAACUAUAGGUGCGUUGTT against Dscc1 | 0.885 |
| CGGGAAGAGUACUUGUUUUTT against Cfl1 | 0.153 |

| Sequence | z-score |
| --- | --- |
| GGUGCUAAGCAUGAAGCCUTT against Stk16 | -1.01 |
| GCAAAAACCUAUAGGAAAATT against Srpk2 | 2.27 (active) |
| GCCUGUGUGCUGUUGUGUUTT against Krtap5-1 | 1.33 |
| GGAGUGUGAUCAAGUUCAUTT against Eya4 | 2.16 (active) |
| GGUUGAAAAUGGAAGAGUATT against Mbnl2 | -2.27 (active) |
| CCUUGGUGGUCUGAAAUAATT against Cyp4a31 | -0.159 |
| GGUUUUCACUAUUUCAACUTT against Olfr187 | -1.06 |
| GACACUGUCAAAUUAUGGATT against Vmn1r74 | -0.581 |
| GCUGUGGAGAAGUGCUACUTT against Lce1b | -0.907 |
| GGAACAACGGAAAAGCGAGTT against Ankrd1 | 1.25 |
| UAGUCAUUGGGAUUCCUUCTT against Olfr112 | 2.98 (active) |
| GGGUGUGUUUUUAUGUGUUTT against Lcp2 | 2.57 (active) |
| GCCCUUAGCUGCAUGAAUUTT against Laptm4b | -0.661 |
| GGCAUGUGGUUGAAGGCCUTT against Fank1 | -0.337 |
| CCCACUGGUGUACGUGAUCTT against Bdkrb2 | 2.21 (active) |
| CCUGAGAUUUCCUAACAUCTT against Prr11 | -0.281 |
| GAUGAAAGCUACAAUGAAGTT against Srpx2 | 1.67 |
| GGAGGUUAAGAUUCCAGAGTT against Prune1 | 1.52 |
| GCAGAAUUGAGUCACCCAATT against Sp1 | -2.56 (active) |
| GGAGGAAAGUUGUAUUUGATT against Nudt7 | 0.148 |
| GGCGGUUAGACAUUAUGGATT against Plac9a | 1.25 |
| CCCUCCGAAAAUUUUUCUGTT against Defb14 | -0.363 |

| Sequence | z-score |
| --- | --- |
| GCUCAGAAGUCCAAGAUACTT against Casp12 | -1.86 |
| GCAUGUAGUAUGGUAACACTT against Akr1b7 | -1.78 |
| GGCCAACAUCUGCUAUGUCTT against Hao2 | -2.58 (active) |
| GCAGAUAAUCUAGCAAAGATT against Agps | 0.903 |
| GGAUGACAAAAAUUUCAAGTT against St14 | -0.283 |
| GGUUUGUCAGGUUCUAAAATT against Atf1 | 2.34 (active) |
| CCUCAUGCAGCUCAAUCUATT against Prelp | -2.41 (active) |
| GGUGGUUAAAUGGUUUUAATT against Prkg2 | 1.98 |
| GGAGGACUCUGCUUCCAUATT against Pwwp3b | -0.848 |
| CCAAAACCUCAUGCUGAAATT against Zfp758 | 0.396 |
| GUAUGACCAGAAGAAAAAGTT against Lrrc72 | -2.19 (active) |
| GGAUACUCGGGAUCUAGUATT against Anxa11 | -1.44 |
| GGUGUCAUUCACAAAAACUTT against Csnk1g1 | -1.09 |
| CGUGGAGUAAGGAGAAUAUTT against Ints7 | 0.364 |
| GGAGUUUUCAGCAACAAAUTT against Fgf5 | -0.829 |
| CGAACUUCCAAAAAGUUCATT against A430005L14Rik | -0.498 |
| CCUUGGGAAUUACCCAGAGTT against Cage1 | -0.565 |
| CGGUAAUCUUAUGACAACUTT against Gpc6 | 1.06 |
| GCACGUCCUCGAUCUCUGUTT against Extl3 | -0.705 |
| GCUGUUCCACAUUGAAGUGTT against Pcdh18 | 2.84 (active) |
| GGAGAUACAGGAUAUUAUUTT against Nme5 | -0.0528 |
| GGUGAAGCUGAAGAAGUACTT against Chst12 | 0.975 |

| Sequence | z-score |
| --- | --- |
| AACCAGUCCUUGAAAAGAGTT against Olfr128 | -1.01 |
| GGAACUGACUGCCUAUUCCTT against Gnb3 | 1.08 |
| CCAAACGAAGGAAGCUGACTT against Taf6l | -2.09 (active) |
| GGGAAAAAAAAAAAUCACCTT against Syne3 | -0.254 |
| GGCUGGGAAUUUUACAGUATT against Gpr3 | 3.98 (active) |
| CCAUGCAGCAAAUCGAGUUTT against Klk1b5 | 0.912 |
| GGAAUUUAUUCACCCAGACTT against Sirt2 | -1.51 |
| GGCUUUAAUGCCUGUAUUATT against Ilvbl | -0.185 |
| GGCAGAGAAAAGGACCUUUTT against Mcts2 | -1.32 |
| CUGAUCCUUCAAUUAACAUTT against Olfr202 | 0.0318 |
| GGAUGUGCACGAAGGACAGTT against Cdh2 | 2.09 (active) |
| GGCUGCUCGAAUCAGUCAUTT against Slc27a3 | 0.237 |
| GGCAGGCAAUUCAAACAAUTT against Orm1 | -1.24 |
| GCCUCUGGCAGAGAAAAGATT against 4930579K19Rik | -1.78 |
| GGAAAAUGAAGGUUCAGAATT against Pkib | -0.185 |
| GGCCUUUUCUCAUCUCUGGTT against Igfals | -1.57 |
| GGAUGAACACUGUUACAAATT against Tusc3 | 0.352 |
| GGCAAAUUUUUGGAGAUGUTT against Hspa4 | 0.931 |
| GGACUCUGUAGUUGAAGAUTT against Pogz | -0.882 |
| GGAGGUUACAUAACAGGUGTT against Itsn2 | 1.86 |
